Measurements published in PubChem BioAssay (NCATS).
Inconclusive results are not listed. Where a call stands in place of a potency, no number is given. Calls of active or inactive are those of the source. Calls come from the whole dose curve; as a rule, active = well fitted curve in the direction sought with a large enough effect; inconclusive = small, poorly fitted or top-dose-only effect, or another doubt; inactive = no such curve, though single readings can be large; an effect the other way counts as inactive or inconclusive.
Note: nearly all actives have a fitted effect of over 70% in size.
Potency is the fitted concentration of half-maximal effect.

Test: Primary qHTS for inhibitors of nuclear receptor binding SET domain protein 2 (NSD2) in an isogenic RCH-ACV NSD2 p.E1099K mutant (9B) (AID 1645876)
Settings: RCH-ACV NSD2 E1099K (9B) viability, CellTiter-Glo, 72 h; series mostly up to 44.9 µM
With `CC1(C)OC(=O)Nc2ccc(Br)cc21` the Potency was “inactive”.
For `Cc1nc(C2CCCCC2)c(-c2ccc(S(N)(=O)=O)c(F)c2)o1`, the Potency was 11.9 µM (active).
With `CCN1C(=O)c2ccccc2C1Nc1ccc(OCCN2CCCCC2)cc1` (stereo not drawn) the Potency was “inactive”.
In the case of `CCOC(=O)C(=O)CCCCCCl`, the Potency is reported as “inactive”.
For `Cc1ccc(/C=N/n2c(-c3ccccc3)csc2=S)cc1`, the Potency was “inactive”.
For `CC(C(=O)O)c1ccc(/C=C2\CCCCC2=O)cc1` (stereo not drawn), the Potency was “inactive”.
With `CCCCCCOC(=O)NC(=N)c1ccc(NCc2nc3cc(C(=O)N(CCC(=O)OCC)c4ccccn4)ccc3n2C)cc1` the Potency was 18.6 µM (active).
For `CCOC(=O)c1ccc(NC(=O)CN2CCCCC2)cc1`, the Potency was “inactive”.
In the case of `CCCCC(CC)COC(=O)c1ccccc1C(=O)O` (stereo not drawn), the Potency is reported as “inactive”.
For `CCOC(=O)NNc1nncc2ccccc12`, the Potency was “inactive”.
In the case of `NS(=O)(=O)c1cc2c(cc1Cl)CN(C1CCCCC1)C2=O`, the Potency is reported as “inactive”.
For `COc1ccc2c(c1)CCCC2=O`, the Potency was “inactive”.
For `Nc1ccc(C(=O)N2CC3CC(CN(Cc4ccccc4)C3)C2)cc1`, the Potency was “inactive”.
With `N[C@@H](Cc1cc(I)c(O)c(I)c1)C(=O)O` the Potency was “inactive”.
In the case of `CCc1cc2cc(OC)c(OC)cc2c(Cc2ccccc2)n1`, the Potency is reported as 23.7 µM (active).
With `C/C(=N/NC(=O)c1ccncc1)C(=O)O` the Potency was “inactive”.
For `Nc1c(NC/C=C\COc2cc(CN3CCCCC3)ccn2)c(=O)c1=O`, the Potency was “inactive”.
In the case of `C[C@@H]1C[C@H]2[C@@H]3CCC4=CC(=O)C=C[C@]4(C)[C@@]3(F)[C@@H](O)C[C@]2(C)[C@@]1(O)C(=O)COC(=O)c1ccncc1`, the Potency is reported as “inactive”.
With `COC(=O)c1cc(Cl)c(NC(C)=O)cc1OC` the Potency was “inactive”.
In the case of `COc1ccc(CCC(C)=O)cc1`, the Potency is reported as “inactive”.
For `O=C(NN1CCCC1)NS(=O)(=O)c1ccc(Cl)cc1`, the Potency was “inactive”.
With `CCc1cccc2c(CCO)c[nH]c12` the Potency was “inactive”.
With `O=C1Cc2cc(Cl)ccc2N1` the Potency was “inactive”.

Test: Primary qHTS for inhibitors of nuclear receptor binding SET domain protein 2 (NSD2) in an RCH-ACV wild type WT cells (2C) (AID 1645877)
Settings: RCH-ACV (leukaemia line) NSD2 WT (2C) viability, CellTiter-Glo, 72 h; series mostly up to 44.9 µM
In the case of `CC1(C)OC(=O)Nc2ccc(Br)cc21`, the Potency is reported as “inactive”.
In the case of `Cc1nc(C2CCCCC2)c(-c2ccc(S(N)(=O)=O)c(F)c2)o1`, the Potency is reported as 13.3 µM (active).
With `CCN1C(=O)c2ccccc2C1Nc1ccc(OCCN2CCCCC2)cc1` (stereo not drawn) the Potency was “inactive”.
In the case of `CCOC(=O)C(=O)CCCCCCl`, the Potency is reported as “inactive”.
With `Cc1ccc(/C=N/n2c(-c3ccccc3)csc2=S)cc1` the Potency was “inactive”.
For `CCOC(=O)c1ccc(NC(=O)CN2CCCCC2)cc1`, the Potency was “inactive”.
In the case of `COc1ccc2c(c1)CCCC2=O`, the Potency is reported as “inactive”.
With `Nc1ccc(C(=O)N2CC3CC(CN(Cc4ccccc4)C3)C2)cc1` the Potency was “inactive”.
In the case of `N[C@@H](Cc1cc(I)c(O)c(I)c1)C(=O)O`, the Potency is reported as “inactive”.
With `Nc1c(NC/C=C\COc2cc(CN3CCCCC3)ccn2)c(=O)c1=O` the Potency was “inactive”.
With `COC(=O)c1cc(Cl)c(NC(C)=O)cc1OC` the Potency was “inactive”.
With `COc1ccc(CCC(C)=O)cc1` the Potency was “inactive”.
With `O=C(NN1CCCC1)NS(=O)(=O)c1ccc(Cl)cc1` the Potency was “inactive”.
With `CCc1cccc2c(CCO)c[nH]c12` the Potency was “inactive”.
With `O=C1Cc2cc(Cl)ccc2N1` the Potency was “inactive”.
